Consider 8 compounds from PubChem BioAssay (NCI).

Compounds without any hit were thinned out: in the full panel of roughly 83,000, 20% have a hit.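 Step 1: grow cells in 96-well plates. Step 2: add test compound at a single concentration. Step 3: incubate 48 h. Step 4: record percent growth.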 Unmarked numbers belong to inactive results. The source made the active and inactive calls. Rule for the calls: active = growth percent below 10; inactive = the rest.

What all share (assay): NCI-60 one-dose screen, 48 h (100 = growth as untreated, 0 = no growth, -100 = all killed)
One assay relates to SK-MEL-2 melanoma. Particulars: 10 µM unless noted.
Another assay deals with EKVX NSCLC. The note with it: 10 µM unless noted.
Another assay relates to SN12C renal. The note with it: 10 µM unless noted.
The next assay has as its system UO-31 renal. The note with it: 10 µM unless noted.
In the next assay the test system is TK-10 renal. The note with it: 10 µM unless noted.
Another assay has as its system ACHN renal. Particulars: 10 µM unless noted.
The test system of the next assay is CAKI-1 renal. Particulars: 10 µM unless noted.
The next assay deals with A498 renal. Particulars: 10 µM unless noted.
For another assay, the system named is CCRF-CEM leukemia. The note with it: 10 µM unless noted.
The next assay relates to MOLT-4 leukemia. Particulars: 10 µM unless noted.
For a further assay, the system named is SR leukemia. The note with it: 10 µM unless noted.
A further assay deals with RPMI-8226 leukemia. The note with it: 10 µM unless noted.
In a further assay the test system is OVCAR-8 ovarian. Particulars: 10 µM unless noted.
The subject of a further assay is OVCAR-5 ovarian. Particulars: 10 µM unless noted.
The test system of another assay is OVCAR-4 ovarian. The note with it: 10 µM unless noted.
Another assay concerns SK-OV-3 ovarian. Particulars: 10 µM unless noted.
The test system of the next assay is IGROV1 ovarian. Particulars: 10 µM unless noted.
The next assay deals with OVCAR-3 ovarian. The note with it: 10 µM unless noted.
The next assay deals with HS 578T breast. Particulars: 10 µM.
For the next assay, the system named is NCI/ADR-RES ovarian. The note with it: 10 µM unless noted.

For the compound `C#CC[C@@H]1C[C@]2(C)[C@H]3CC=C4[C@H]5[C@@H](C)[C@H](C)CC[C@]5(C(=O)NCCCN5CCN(CCCN)CC5)CC[C@@]4(C)[C@]3(C)CC[C@H]2C(C)(C)[C@H]1OC(C)=O`, the growth in the assay with SK-MEL-2 melanoma was -57.3% (active); in the assay on EKVX NSCLC it was -83.4% (active); in the assay on SN12C renal it was -43.8% (active); with UO-31 renal, -84.2% (active); in the assay on TK-10 renal, -32.8% (active); in the assay with ACHN renal it was -74.9% (active). For the same compound, the growth with CAKI-1 renal was -68% (active); in the assay on A498 renal, 111%; in the assay on CCRF-CEM leukemia, -29.4% (active); with MOLT-4 leukemia, -38.1% (active); in the assay with SR leukemia, -5.62% (active); with RPMI-8226 leukemia, -52.1% (active). Further, the growth was -58.3% (active) in the assay with OVCAR-8 ovarian; 29.4% with OVCAR-5 ovarian; -17.5% (active) with OVCAR-4 ovarian; 115% in the assay on SK-OV-3 ovarian; -60.5% (active) in the assay on IGROV1 ovarian; -73.7% (active) with OVCAR-3 ovarian. Also, the growth in the assay with HS 578T breast is -25.3% (active); in the assay on NCI/ADR-RES ovarian, 61.7%.

Regarding `O=C(Nc1ccc(Br)cc1)Nc1ccccc1Cl`, the growth was 92% in the assay with SK-MEL-2 melanoma; 70.9% in the assay on EKVX NSCLC; 84.7% with SN12C renal; 58.9% in the assay on UO-31 renal; 125% with TK-10 renal; 84.4% in the assay on ACHN renal. In addition, the growth in the assay with CAKI-1 renal is 55.2%; in the assay with A498 renal, 86.9%; with CCRF-CEM leukemia, 94.8%; in the assay with MOLT-4 leukemia it was 63.9%; in the assay with SR leukemia, 84.9%; with RPMI-8226 leukemia it was 50%. In addition, the growth was 79.8% in the assay with OVCAR-8 ovarian; 90.1% in the assay on OVCAR-5 ovarian; 75.1% in the assay on OVCAR-4 ovarian; 84.6% in the assay on SK-OV-3 ovarian; 63.9% with IGROV1 ovarian; 88.1% in the assay with OVCAR-3 ovarian. In addition, the growth in the assay with HS 578T breast was 99.7%; in the assay with NCI/ADR-RES ovarian, 80%.

In the case of `Cc1[nH]nc2ccc3nc(-c4ccc5[nH]ncc5c4)c4c(c3c12)CCCC4`, the growth with SK-MEL-2 melanoma is -15.5% (active); in the assay with EKVX NSCLC, 20.2%; in the assay with SN12C renal, 23.2%; in the assay on UO-31 renal, 12.8%; with TK-10 renal it was 10.3%; with ACHN renal, 6.93% (active). Besides, the growth was 12.5% in the assay with CAKI-1 renal; -10.8% (active) in the assay on A498 renal; 16.8% in the assay on CCRF-CEM leukemia; 3.85% (active) in the assay with MOLT-4 leukemia; 1.09% (active) in the assay with SR leukemia; 13% in the assay on RPMI-8226 leukemia. Also, the growth was 28.2% in the assay with OVCAR-8 ovarian; 46.6% with OVCAR-5 ovarian; 38.4% with OVCAR-4 ovarian; -19.6% (active) with SK-OV-3 ovarian; 11.9% in the assay with IGROV1 ovarian; 32.8% in the assay on OVCAR-3 ovarian. Besides, the growth is -6.38% (active) in the assay with HS 578T breast and 40% with NCI/ADR-RES ovarian.

For `COc1c(B(O)O)cccc1-c1nc2c(F)cc3n[nH]c(C)c3c2c2c1CCCC2`, the growth with SK-MEL-2 melanoma was -10.3% (active); in the assay on EKVX NSCLC, 34.8%; in the assay with SN12C renal, 19.3%; with UO-31 renal, -2.78% (active); in the assay with TK-10 renal, -2.49% (active); with ACHN renal, 8.08% (active). Besides, the growth in the assay with CAKI-1 renal was 0.215% (active); in the assay with A498 renal, -53.6% (active); in the assay with CCRF-CEM leukemia it was 17.7%; in the assay on MOLT-4 leukemia it was 28.7%; with SR leukemia, 42%; in the assay on RPMI-8226 leukemia, 6.03% (active). Further, the growth is 17.3% in the assay on OVCAR-8 ovarian; 8.74% (active) in the assay on OVCAR-5 ovarian; 43.7% in the assay with OVCAR-4 ovarian; -1.49% (active) in the assay on SK-OV-3 ovarian; 16.3% in the assay on IGROV1 ovarian; 9.19% (active) with OVCAR-3 ovarian. Also, the growth with HS 578T breast is 9.55% (active); in the assay on NCI/ADR-RES ovarian, 36.4%.

Take `COc1ccc2[nH]c(C(=O)OCc3ccc4c(Br)cc(Br)c(O)c4n3)cc2c1`: the growth with SK-MEL-2 melanoma was -40.3% (active); with EKVX NSCLC, -70.9% (active); with SN12C renal it was -71.2% (active); in the assay on UO-31 renal, -100% (active); in the assay with TK-10 renal, -95.6% (active); with ACHN renal, -98.3% (active). Also, the growth with CAKI-1 renal is -98.7% (active); in the assay with A498 renal it was -17.1% (active); in the assay with CCRF-CEM leukemia, 3.76% (active); with MOLT-4 leukemia, -8.86% (active); with SR leukemia, 2.81% (active); with RPMI-8226 leukemia, -24.2% (active). For the same compound, the growth in the assay on OVCAR-8 ovarian is -27.7% (active); in the assay on OVCAR-5 ovarian it was -48.4% (active); with OVCAR-4 ovarian, -44.2% (active); in the assay on SK-OV-3 ovarian, 62.6%; in the assay with IGROV1 ovarian, -90.9% (active); in the assay with OVCAR-3 ovarian it was -91.3% (active). Further, the growth is -15.4% (active) in the assay with HS 578T breast and -30.6% (active) in the assay with NCI/ADR-RES ovarian.

In the case of `CCN(CC)CCCCCCCNc1cc(OC)cc2c(C)ccnc12`, the growth was 109% in the assay on SK-MEL-2 melanoma; 86.7% in the assay on EKVX NSCLC; 81.6% in the assay on SN12C renal; 38.2% with UO-31 renal; 110% in the assay on TK-10 renal; 87.7% in the assay on ACHN renal. The growth in the assay with CAKI-1 renal was 94%; in the assay with A498 renal, 63.2%; with CCRF-CEM leukemia it was 83.7%; in the assay with MOLT-4 leukemia, 72%; in the assay with SR leukemia, 73.2%; with RPMI-8226 leukemia, 68.9%. Also, the growth in the assay with OVCAR-8 ovarian was 67.2%; with OVCAR-5 ovarian it was 97.5%; with OVCAR-4 ovarian, 21.1%; with SK-OV-3 ovarian, 94.9%; with IGROV1 ovarian, 52.6%; in the assay with OVCAR-3 ovarian, 20.6%. Further, the growth in the assay with HS 578T breast is 72.4%; in the assay with NCI/ADR-RES ovarian, 78.6%.

`COc1ccc2[nH]cc(/C=C3\C(=O)Nc4ccccc43)c2c1`: the growth is 12.6% in the assay with SK-MEL-2 melanoma; 49% in the assay on EKVX NSCLC; 49.5% in the assay with SN12C renal; -14.7% (active) in the assay with UO-31 renal; 53% in the assay with TK-10 renal; 34.6% with ACHN renal. Also, the growth in the assay on CAKI-1 renal was -0.757% (active); with A498 renal, 40.5%; in the assay on CCRF-CEM leukemia it was 14%; with MOLT-4 leukemia, 1.26% (active); in the assay on SR leukemia, 2.21% (active); in the assay on RPMI-8226 leukemia, 31.3%. Besides, the growth with OVCAR-8 ovarian is 31.9%; with OVCAR-5 ovarian, 52.9%; with OVCAR-4 ovarian it was 54.6%; in the assay on SK-OV-3 ovarian it was 38.9%; with IGROV1 ovarian, -21.9% (active); with OVCAR-3 ovarian, 35.5%. For the same compound, the growth in the assay with HS 578T breast was 33.2%; in the assay with NCI/ADR-RES ovarian it was 23.1%.

On to `C/C(=N\NC(=S)N1CCCCC1)c1ccccn1`, for which the growth in the assay with SK-MEL-2 melanoma was 34.3%; in the assay with EKVX NSCLC, -4.33% (active); with SN12C renal, 21%; with UO-31 renal, -13.6% (active); in the assay with TK-10 renal, 22.4%; in the assay with ACHN renal, 17.3%. Also, the growth is -4% (active) with CAKI-1 renal; -13.5% (active) with A498 renal; 8.62% (active) in the assay with CCRF-CEM leukemia; -3.73% (active) in the assay on MOLT-4 leukemia; -7.37% (active) with SR leukemia; -19.4% (active) in the assay with RPMI-8226 leukemia. The growth in the assay with OVCAR-8 ovarian was 16%; in the assay with OVCAR-5 ovarian it was 29.3%; with OVCAR-4 ovarian it was -30.6% (active); in the assay on SK-OV-3 ovarian, 27.6%; with IGROV1 ovarian, 11.2%; in the assay with OVCAR-3 ovarian, -12.9% (active). The values for the growth in the assay with HS 578T breast and in the assay with NCI/ADR-RES ovarian were 16.8% and 15.2%, respectively.
